Screening results (PubChem)
Sampled rows, rich in hits. Any-hit rate of the full collection: about 13%.
miR-21 act: qHTS Assay for Modulators of miRNAs and/orActivators of miR-21. 340,000 tested, under 10 active. Potency, µM (top dose mostly 38.3 µM), without a hit: top-dose activity change, positive = activation, most hits filed as activators. HeLa miR-21 FLuc reporter, luciferase, 48 h;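 note: % of control where 0% means no effect; miR-21 action dims this reporter so a rising signal means less miR-21 action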
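Compounds were titrated across several concentrations (up to approximately 40 uM) and incubated 48 hours with HeLa miR-21-FLuc reporter cells (miR-21 target sequence downstream of FLuc, endogenous miR-21). Readout was firefly luciferase luminescence after lytic detection reagent.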
G9a inh: qHTS Assay for Inhibitors of Histone Lysine Methyltransferase G9a | Histone-lysine N-methyltransferase EHMT2 (Homo sapiens), Q96KQ7 | AID 504332, 2011 | Potency, µM (top dose mostly 102 µM), without a hit: at the highest dose activity, negative = inhibition, usual class: inhibitors | G9a H3K9 monomethylation, AlphaScreen, 2 h | 8.8% of 350,000 active; note: potency is the fitted concentration of half-maximal effect; % is set by controls: 0 for no effect and ±100 for the full control effect; nearly all actives have a fitted effect of over 75% in size
Target sequence (Q96KQ7 913-1193 limits assumed): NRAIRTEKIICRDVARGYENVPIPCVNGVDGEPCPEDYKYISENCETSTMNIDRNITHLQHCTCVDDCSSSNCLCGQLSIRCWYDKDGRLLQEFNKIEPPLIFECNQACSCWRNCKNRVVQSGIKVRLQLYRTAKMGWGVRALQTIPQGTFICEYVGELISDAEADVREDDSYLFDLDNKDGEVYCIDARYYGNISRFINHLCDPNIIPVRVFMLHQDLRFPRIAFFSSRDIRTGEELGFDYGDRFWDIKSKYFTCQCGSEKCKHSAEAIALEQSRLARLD
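Step 1: enzyme (final 20 nM) with compound, 15 min RT. Step 2: substrate peptide 500 nM and SAM 20 uM, 2 h RT. Step 3: anti-H3K9me1 antibody and AlphaScreen beads, 10 min, then plate read.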
Sfp PPTase inh: qHTS Assay for Inhibitors of Bacillus subtilis Sfp phosphopantetheinyl transferase (PPTase). Biochemical Sfp PPTase activity, qHTS. Potency, µM, inactives show largest response in the series, negative = inhibition, actives largely listed as inhibitors. 3.5% of 310,000 active;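 note: the enzyme is Sfp with the accession as filed and its product quenches rhodamine fluorescence; potency is the fitted concentration of half-maximal effect; 0% = enzyme reaction without inhibitor and -100% = no enzyme wells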
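Fluorescence-quenching assay with 15 nM Sfp, 5 uM rhodamine-CoA and 12.5 uM BHQ-2-labelled ybbR peptide in pH 7.6 Hepes/MgCl2 buffer. Enzyme was pre-incubated with compound for 15 min at room temperature. Rate was taken from the 30-min fluorescence change (525/598 nm).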
JMJD2E inh: qHTS Assay for Inhibitors of Human Jumonji Domain Containing 2E (JMJD2E). JMJD2E catalytic domain, FDH-coupled NADH fluorescence (FDH is formaldehyde dehydrogenase). AID 2147, 2009. 1.6% of 230,000 active. Lysine-specific demethylase 4E (Homo sapiens), B2RXH2. Potency, µM (top dose mostly 57.1 µM), for inactives: top-dose activity change, negative = inhibition, hits mostly inhibitors; active = well fitted inhibition curve with a large enough effect, not every such curve was filed as active; inconclusive = small, poorly fitted or top-dose-only effect, or another doubt; inactive = no such curve, though single readings can be large or run the other way;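 note: potency is the fitted concentration of half-maximal effect; 0% = wells with enzyme and -100% = buffer wells without enzyme; nearly all actives have a fitted effect of over 50% in size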
Target sequence (B2RXH2 1-337 limits assumed): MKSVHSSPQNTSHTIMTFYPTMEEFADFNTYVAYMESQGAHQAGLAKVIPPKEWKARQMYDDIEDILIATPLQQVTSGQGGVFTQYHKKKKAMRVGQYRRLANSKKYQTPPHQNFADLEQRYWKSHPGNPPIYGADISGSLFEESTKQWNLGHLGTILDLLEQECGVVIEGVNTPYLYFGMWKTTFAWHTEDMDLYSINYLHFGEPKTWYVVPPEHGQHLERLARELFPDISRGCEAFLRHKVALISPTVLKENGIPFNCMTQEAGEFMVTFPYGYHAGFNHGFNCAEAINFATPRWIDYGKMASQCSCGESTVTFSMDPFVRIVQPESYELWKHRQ
ALDH1A1 block: qHTS Assay for Inhibitors of Aldehyde Dehydrogenase 1 (ALDH1A1). Potency, µM (titrated, usually from 75.3 µM), for the others: at the top dose activity, negative = inhibition, usual class: inhibitors. Aldehyde dehydrogenase 1A1 (Homo sapiens), P00352. Purified ALDH1A1, NADH fluorescence, propionaldehyde substrate. 7.3% of 220,000 active; active = well fitted inhibition curve with a large enough effect, not every such curve was filed as active; inconclusive = small, poorly fitted or top-dose-only effect, or another doubt; inactive = no such curve, though single readings can be large or run the other way;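 note: potency is the fitted concentration of half-maximal effect; plate controls were no enzyme wells and a reference inhibitor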
LMNA splice mod: qHTS Assay for Modulators of Lamin A Splicing | HeLa LMNA splicing GFP/RFP minigene ratio, 48 h | Potency, µM (highest dose often 46.1 µM), without a hit: at the top dose ratio change, negative = inhibition, actives largely listed as inhibitors | 0.01% of 200,000 active; active = well fitted inhibition curve with a large enough effect in the signal ratio, with a control signal flat, not every such curve was filed as active; inconclusive = small, poorly fitted or top-dose-only effect, or effect the other way, or a change in a side signal; the % refers to the signal ratio; note: potency is the fitted concentration of half-maximal effect; % is set by controls: 0 for no effect and ±100 for the full control effect
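S3 HeLa cells stably expressing lamin A-EGFP splicing minigene plus DsRed2, 600 cells/well, 48 h compound exposure at 37C. Laser-scanning cytometry; analysed as GFP (500-530 nm)/RFP (575-640 nm) total intensity ratio; 0.5% DMSO vehicle.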
* marks the source's active call; other numbers are inactive results; [ ] = another dose, or the depositor's remark. Unless noted, calls come from the whole dose curve; as a rule, active = well fitted curve in the direction sought with a large enough effect; inconclusive = small, poorly fitted or top-dose-only effect, or another doubt; inactive = no such curve, though single readings can be large; an effect the other way counts as inactive or inconclusive.

Cc1ccc(CN2CCc3[nH]c(=S)[nH]c(=O)c3C2)cc1 was read as miR-21 act 2%, G9a inh inconclusive and Sfp PPTase inh -13%.
CC(C)C(=O)OCc1cc(=O)n2nc(C3CCCCC3)sc2n1 was read as miR-21 act -24%, G9a inh 10%[59 µM] and LMNA splice mod 7%[46 µM].
Cc1ccc(NC(=S)NC(NC(=O)c2ccco2)C(Cl)(Cl)Cl)cc1 (stereo not given) was read as miR-21 act 16%, G9a inh 1%[12.7 µM], Sfp PPTase inh 6%, JMJD2E inh 3%, ALDH1A1 block 28µM* and LMNA splice mod -25%.
Cc1ccc(C(=O)C[n+]2ccccc2)cc1 was read as miR-21 act -16%, G9a inh 14µM* and Sfp PPTase inh 8%.
COCCCNc1nc2ccccc2[nH]c1=O was read as miR-21 act 7%, G9a inh 5%, Sfp PPTase inh -1%, JMJD2E inh inconclusive and ALDH1A1 block inconclusive.
For Cc1cc([N+](=O)[O-])cc2c1NC(=O)C2(O)N1CCCCCC1 (stereo not given) the results were miR-21 act -7%, G9a inh 4%, Sfp PPTase inh 12%, JMJD2E inh -8%, ALDH1A1 block 22µM* and LMNA splice mod -8%.
For COc1ccc(-n2c(CN3CCN(c4ccccc4)CC3)nc3ccc([N+](=O)[O-])cc3c2=O)c(OC)c1 the results were miR-21 act -1%, G9a inh 40µM* and Sfp PPTase inh -18%.
`O=C(C1CCCN(Cc2ccc(Cl)cc2)C1)N1CCCCC1` (stereo not given) gave miR-21 act -1%, G9a inh -45% and Sfp PPTase inh -3%.
For CN(C)CCCN(C(=O)c1ccc(S(=O)(=O)N2CCc3ccccc32)cc1)c1nc2ccc(F)cc2s1 the results were miR-21 act -15%, G9a inh 45µM* and Sfp PPTase inh inconclusive.
CCOc1ccc(-n2cc(-c3ccc(OC)c(OC)c3)[nH]c2=S)cc1 was read as miR-21 act 0%, G9a inh 2.5µM*, Sfp PPTase inh inconclusive, JMJD2E inh -27% and ALDH1A1 block inconclusive.
COC(=O)c1ccc(COc2ccccc2/C=C/C(=O)c2ccc(OCC(=O)O)cc2)cc1 was read as miR-21 act -8%, G9a inh 50µM* and Sfp PPTase inh inconclusive.
`C[C@H]1CC[C@H]2C(=O)N3[C@H](c4ccccc4Br)[C@@H](C)CC[C@H]3C(=O)N2[C@@H]1c1ccccc1Br` gave miR-21 act 29%, G9a inh 50µM*, Sfp PPTase inh 6%, JMJD2E inh 2%, ALDH1A1 block inconclusive and LMNA splice mod inconclusive.
Screening CCN(CC)CCNC(=O)c1ccc(Sc2ccc(Cl)cc2)c(NC(C)=O)c1 returned miR-21 act 0%, G9a inh 30%, Sfp PPTase inh -10%, JMJD2E inh -4%, ALDH1A1 block 3% and LMNA splice mod 4%[46 µM].
Screening CC(=O)Oc1ccc2oc(/C=C/N(C)C)c([N+](=O)[O-])c2c1 returned miR-21 act -33%, G9a inh inconclusive, Sfp PPTase inh 9%, JMJD2E inh -5%, ALDH1A1 block 10% and LMNA splice mod -5%.
`CCCC(=O)N(c1ccc2oc(=O)sc2c1)S(=O)(=O)c1cccs1` gave miR-21 act -1%, G9a inh 40µM*, Sfp PPTase inh inconclusive, JMJD2E inh 4%, ALDH1A1 block -14% and LMNA splice mod inconclusive.
CCOc1cc(CNC(=O)c2ccc3c(c2)NC(=O)C2CCCCN32)cc(OCC)c1OCC (stereo not given) was read as miR-21 act 9%, G9a inh -2%[59 µM] and LMNA splice mod 2%[46 µM].
`C=CCOc1c(Cl)cc(CNn2cn[nH]c2=S)cc1OC` gave miR-21 act -18%, G9a inh inconclusive, Sfp PPTase inh inconclusive, JMJD2E inh -7% and ALDH1A1 block inconclusive.
`CC(C)(C)c1nc(S(=O)(=O)c2ccc(Cl)cc2)c(N2CCOCC2)o1` gave miR-21 act 1%, G9a inh inconclusive, Sfp PPTase inh -4%, JMJD2E inh inconclusive, ALDH1A1 block 18µM* and LMNA splice mod 11%.
Screening CCOC(=O)C1CCN(C(=O)Cn2nc(C)n3c(cc4cc(F)ccc43)c2=O)CC1 returned miR-21 act 1%, G9a inh -5% and Sfp PPTase inh 9%.
`COc1ccc(N2CCN(c3ccnc4cc(Cl)ccc34)CC2)cc1` gave miR-21 act 0%, G9a inh 32µM* and Sfp PPTase inh 56µM*.
CCn1c2ccccc2c2nn(C)c(=N)nc21 was read as miR-21 act 4%, G9a inh -39%[12.7 µM], Sfp PPTase inh 11%, JMJD2E inh 3%, ALDH1A1 block 8% and LMNA splice mod -12%.
Screening Cc1nc2ccc(NC(=S)NCCCO)cc2nc1C returned miR-21 act -27%, G9a inh 28µM*, Sfp PPTase inh 56µM*, JMJD2E inh inconclusive and ALDH1A1 block inconclusive.
Screening Oc1c(Br)cc(/C=N/n2c(-c3ccccc3)n[nH]c2=S)cc1Br returned miR-21 act 1%, G9a inh 1.3µM* and Sfp PPTase inh -19%.
For CC(c1ccc(F)cc1)n1c(Cn2ncc3ccccc3c2=O)n[nH]c1=S (stereo not given) the results were miR-21 act -11%, G9a inh 48%, Sfp PPTase inh 9%, JMJD2E inh 3%, ALDH1A1 block -2% and LMNA splice mod -3%[46 µM].
Screening COc1cc2nc(NC(=O)c3ccc(S(=O)(=O)N4CCOCC4)cc3)sc2cc1OC returned miR-21 act 6%, G9a inh 2%[59 µM] and LMNA splice mod inconclusive.
For Cc1ccoc1C(=O)NCCNc1ccc(Cl)cc1[N+](=O)[O-] the results were miR-21 act -29%, G9a inh 18µM*, Sfp PPTase inh -22%, JMJD2E inh 2%, ALDH1A1 block 1% and LMNA splice mod inconclusive.
For Cc1ccc(C)c(N2C(=O)N(Cc3ccccc3C)c3ccccc3S2(=O)=O)c1 the results were miR-21 act 17%, G9a inh -8%[59 µM] and LMNA splice mod inconclusive.
